# Hits are enriched below; roughly 15% of the tested compounds scored in any of these assays.
# Sm TGR inh – inhibitors of Schistosoma mansoni thioredoxin glutathione reductase; Q962Y6; purified TGR, DTNB reduction, TNB absorbance 405 nm; Potency, µM (top dose mostly 114 µM), inactives show at the highest dose activity change, negative = inhibition, hits mostly inhibitors; hit rate 3% among 360,000; AID 485364; also: potency is read from the fitted curve at half-maximal effect; % is scaled to controls: 0 for no effect and ±100 for the full control effect; nearly all actives have a fitted effect of over 60% in size
#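 TGR 20 nM + NADPH 100 uM (dispensed conc.), cpd preinc 15 min RT; start with NADPH (500 uM addition) then DTNB (15 mM addition). Kinetic TNB absorbance, 405 nm filter. Four-parameter Hill fit across titration.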
# SARS PLpro yeast – blocks SARS-CoV papain-like protease in a yeast assay; Potency, µM (doses to about 32.9 µM), inactives show at the highest dose activity, positive = growth rescue, actives largely listed as activators; hit rate 0.19% among 330,000; S. cerevisiae expressing SARS-CoV PLpro, growth rescue; calls by dose curve; also: potency is read from the fitted curve at half-maximal effect; 0% is about no effect; nearly all actives have a fitted effect of over 55% in size
# Pf growth 96h – P. falciparum growth inhibition at 96 hour, primary screen for plastid delayed-death inhibitors. P. falciparum luciferase reporter growth, 96 h. Potency, µM (highest dose often 28.7 µM), without a hit: top-dose activity change, negative = inhibition, actives largely listed as inhibitors. hit rate 6.9% among 320,000; also: potency is read from the fitted curve at half-maximal effect; % is scaled to controls: 0 for no effect and ±100 for the full control effect
#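 Two parasite generations (96 h, 37 C, 5% CO2) of compound exposure in infected erythrocytes (0.05% parasitemia, 2% hematocrit). Luciferase-reporter P. falciparum; decreased luminescence indicates inhibited growth, aimed at apicoplast-acting delayed death.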
# HCV inh – inhibitors of hepatitis C virus infection; Potency, µM (series often up to 41.8 µM), without a hit: top-dose activity change, negative = inhibition, actives largely listed as inhibitors; hit rate 3.4% among 340,000; Huh7.5.1 HCVcc-Cre infection, luciferase reporter, 44 h; also: potency is read from the fitted curve at half-maximal effect; % is scaled to controls: 0 for no effect and ±100 for the full control effect
#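 Cells (1,000/well) were plated 4 h before compound, then infected with HCVcc-Cre virus (~0.5 moi). After 44 h further culture, infection was read as luciferase luminescence following a 15 min substrate incubation at room temperature.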
# HCMV antiviral – blocks human cytomegalovirus replication. activity change, negative = inhibition, % at 57.5 µM. hit rate 4.5% among 410,000. AID 1259415. HFF cells, HCMV-luciferase reporter, 72 h; hits give low values; in the data active = activity change below about -60%; inconclusive = no clear call, values can overlap the other calls; inactive = above about -39%; also: % is scaled to controls: 0 for no effect and ±100 for the full control effect
#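 Human foreskin fibroblasts infected with luciferase-reporter HCMV at MOI 1 PFU/cell, compounds at two doses. Luciferase measured 72 h post infection; normalized to buffer-only basal and Salinomycin (10uM) controls.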
# Pf growth 48h – P. falciparum growth inhibition at 48 hours (one generation). P. falciparum luciferase growth in erythrocytes, 48 h. hit rate 5.9% among 310,000. Potency, µM (series often up to 28.7 µM), inactives show top-dose activity change, negative = inhibition, actives largely listed as inhibitors. AID 504832; also: potency is read from the fitted curve at half-maximal effect; % is scaled to controls: 0 for no effect and ±100 for the full control effect
#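 Luminescence readout; reporter = integrated firefly luciferase in P. falciparum. RBC culture at 2% hematocrit, 0.1% parasitemia final, 37 C/5% CO2; decreased signal taken as growth inhibition.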
# Active calls of the source: *; ? = inconclusive; . = no result shown; ! = not confirmed by another sample; [ ] = another dose, or the depositor's remark. Unless noted, calls follow the shape of the dose curve; as a rule, active = well fitted curve in the direction sought with a large enough effect; inconclusive = small, poorly fitted or top-dose-only effect, or another doubt; inactive = no such curve, though single readings can be large; an effect the other way counts as inactive or inconclusive.
SMILES,Sm TGR inh,SARS PLpro yeast,Pf growth 96h,HCV inh,HCMV antiviral,Pf growth 48h
Cc1[nH]c2ccccc2c1C(=O)C(=O)NC1CC(=O)N(c2cccc(F)c2)C1 (stereo unspecified),13.0%,.,.,.,64.5,.
O=c1oc2ccccc2n1CCCOc1ccccc1,8.6%,-4.9%,11.7µM*,-0.3%,4.1,41.5%
CCOc1cc(Br)c(C=O)cc1OCC,6.7%,0.4%,17.7%,0.9%,-91.8*,18.2%
Cn1nnnc1Sc1ncnc2scc(-c3ccccc3Cl)c12,3.8%,3.0%,1.65µM*,.,-73.2*,11.7µM*
CCOC(=O)c1csc(NC(=O)c2ccc(S(=O)(=O)N(C)C)cc2)n1,-27.5%,-6.1%,-25.7%,-13.9%,-63.2*,-3.6%
COc1ccc(Cl)cc1S(=O)(=O)NCc1ccc2c(c1)CCN2C(=O)c1cccc(C)c1,5.0%,.,.,.,-86.8*,.
CC1CCN(CCCNC(=O)c2coc3nc4ccccc4nc23)CC1,-12.5%,4.5%,38.2%,27.2%,-2.6,?
c1ccc(Nc2c3c(nc4ccccc24)CCC3)cc1,-5.5%,-0.6%,8.9%,?,?,?
Cc1ccc(NC(=O)[C@@H]2O[C@H](CO)[C@H](O)[C@H](O)[C@H]2O)cc1C(F)(F)F,.,.,.,.,-12.9,.
CN(C)c1ccc(NC(=O)C2C3C=CC(C3)C2C(=O)O)cc1 (stereo unspecified),?,0.4%,?,10.0%,-13.2,2.62µM*
CCN(CC)c1ccc(SS(=O)(=O)O)cc1,9.5%,-2.8%,10.4µM*!,-0.2%,-36.9,13.1µM*
O=P(c1ccccc1)(c1ccccc1)c1nc(-c2ccccc2)oc1NCc1ccccc1,0.5%,0.4%,9.28µM*,6.4%,27.1,5.86µM*
CCC(=O)N/C(N)=N/c1nc(C)c2cc(C)c(C)cc2n1,-8.5%,-0.4%,1.65µM*,?,-8.2,1.65µM*
COc1ccccc1NS(=O)(=O)c1cc(NC(=O)C2CC2)ccc1N1CCOCC1,46.9%,6.9%,11.7µM*,.,.,?
CCOc1cc(CNCCc2ccc(S(N)(=O)=O)cc2)ccc1OCC(=O)NC(C)(C)C,-5.9%,.,-0.1%,?,-16.9,-3.3%
O=C(CN1C(=O)C2(SCC(=O)N2c2ccc(F)cc2)c2ccccc21)NC1CCCCC1 (stereo unspecified),15.2%,.,.,.,-3.5,.
O=C(O)c1ccccc1-c1c2ccc(=O)cc-2oc2cc(O)ccc12,.,.,-19.3%,.,.,-6.6%
COc1ccc(-[n+]2c(C)cc(/C=C3\Sc4ccccc4N3C)cc2C)cc1,-7.7%,-4.4%,?,1.12µM*,-98.8*,0.738µM*
CCOc1ccc(OCCC(=O)N(CC(C)C)c2c(N)n(Cc3ccccc3)c(=O)[nH]c2=O)cc1,.,.,.,-8.2%,?,.
O=C1C=C(Nc2ccccc2O)c2ccccc2C1=O,-35.2%,-21.6%,9.28µM*,?,-93.4*,10.4µM*
O=C(C[n+]1cc(-c2ccccc2)n2c1CCCCC2)c1ccc(Br)cc1,.,-0.3%,32.5%,?,-5.6,1.65µM*
O=C(CC(Nc1ccc(F)cc1)C(=O)O)c1ccccc1 (stereo unspecified),1.78µM*,-7.6%,.,0.7%,-102.4*,203.9%
COc1ccc(Nc2c3c(nc4ccccc24)CCCC3)cc1OC,-15.7%,7.3%,0.8%,?,8.2,-17.7%
CC1CCN(c2nc3c(S(=O)(=O)c4cccc(Cl)c4)nnn3c3ccsc23)CC1,32.8%,.,.,.,-23.9,.
COc1ccc(C(=O)OCCN2CCN(C3=NS(=O)(=O)c4ccccc43)CC2)cc1OC,-8.3%,-1.8%,8.28µM*,2.1%,1.4,-17.0%
SMILES,Sm TGR inh,SARS PLpro yeast,Pf growth 96h,HCV inh,HCMV antiviral,Pf growth 48h
Cc1ccc(S(=O)(=O)N2[C@@H](c3ccc(Br)cc3)C(C(=O)O)=CC[C@H]2c2ccc3c(c2)OCO3)cc1,.,0.0%,.,2.8%,-4.3,.
COc1ccc(OC)c(N(CC(=O)NCCc2ccc(OC)c(OC)c2)S(=O)(=O)c2ccccc2)c1,-3.0%,0.6%,26.4%,-6.3%,-27.4,?
O=C1CC(c2ccccc2)Cc2[nH]c(=O)c(-c3nc(-c4ccc(Cl)c(Cl)c4)cs3)cc21 (stereo unspecified),0.8%,.,.,.,11.5,.
Cc1ccc(CNC(=O)C2CCCN(c3nc4ccccc4n4cccc34)C2)cc1 (stereo unspecified),27.8%,.,.,.,57.2,.
O=C(NC1CCCCC1)c1ccc(CSc2nc3ccncc3n2Cc2cccc(F)c2)cc1,-3.1%,.,.,.,?,.
CCc1c(C)nc(SCC(=O)N2CCCCC2C)[nH]c1=O (stereo unspecified),10.2%,0.8%,7.38µM*,13.5%,4.2,-1.5%
Cc1ccc(O)c(-c2cc(C(=O)Nc3cccnc3)[nH]n2)c1,1.0%,-2.0%,2.94µM*,-25.8%,52.6,3.7µM*
Cc1cc(N2CCOCC2)nc2ccc(Cl)cc12,4.6%,-0.7%,29.5%,-11.6%,19.7,68.3%
CC(=O)Nc1ccc(N2CCN(Cc3ccccc3F)CC2)cc1,17.0%,4.9%,.,31.9%,-7.1,-18.4%
O=C(Oc1ccc2ccccc2c1Cl)N1CCCC1,-6.0%,-1.2%,?,-18.4%,?,239.4%
CC(C)(C)C(=O)OCOP(=O)(COCCn1cnc2c(N)ncnc21)OCOC(=O)C(C)(C)C,.,.,6.75µM*,.,.,15.1µM*
COc1ccc(CN2CC(=O)N(c3ccc(C)c(C)c3)C2=S)cc1OC,-10.1%,-6.0%,6.1%,4.2%,48.5,?
Cn1c(COc2ccccc2O)[n+](C)c2ccccc21,-17.2%,0.7%,-18.8%,-9.0%,7.6,-10.6%
CCCC(=O)N1CCC1(C)C(=O)Nc1ccc(OC)c(OC)c1 (stereo unspecified),.,.,.,.,-26.6,.
O=C(c1ccco1)N1CCN(c2ncnc3c2[nH]c2ccc(Cl)cc23)CC1,50.1µM*,?,?,0.0%[0.335 µM],.,?
C/C(=N\NC(=O)c1cccc(Cl)c1)c1cccc(NC(=O)c2ccco2)c1,-0.5%,-6.9%,11.7µM*,?,-26.1,?
O=C(Nc1ccc(CN2CCOCC2)cc1)c1ccc(Br)o1,-18.9%,2.1%,196.2%,12.3%,67.4,65.6%
Cc1cccc(OCCC(=O)Nc2ccc(S(=O)(=O)N3CCCC3)cc2)c1,-19.5%,-8.1%,-0.6%,?,1.5,?
COc1ccc(Br)cc1C(C[N+](=O)[O-])c1c(N)n(C)c(=O)n(C)c1=O (stereo unspecified),-20.4%,-22.4%,?,3.98µM*,-100.1*,3.7µM*
COc1cc2c(=O)c(C(=O)c3ccc(C)c(C)c3)cn(Cc3ccccc3F)c2cc1OC,4.6%,.,.,.,-71.7*,.

# High-throughput results deposited in PubChem by National Center for Advancing Translational Sciences (NCATS).
